# From PubChem BioAssay
# An excerpt weighted towards active compounds, which were near 9.6% of everything screened.
# PTEN del growth: growth suppressors of cells with PTEN tumor suppressor deletion; 1.2% of 140,000 active; viability, % at 10 µM; AID 827; HCT116 PTEN-null viability, CellTiter-Glo, 60 h; active compounds read low;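 active means viability at or below a set limit, 4 SD under the median of all tested compounds, cut at about 3.7% in these data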;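 further: PTEN knockout HCT116 line with beta catenin targeted HCT116 as companion control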
# bCat KO growth: beta-catenin-lacking colon tumor cell growth suppression | 1.5% of 140,000 active | viability, % at 10 µM | HCT116 beta-catenin knockout viability, CellTiter-Glo, 60 h; active compounds read low;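 active means viability at or under a set limit, the compound median less 4 SD, cut at about 6% in these data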;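 further: 0% = Hyamine 1622 control at 20 µM and 100% = untreated cell control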
# Autophagy mod: autophagy modulation, high-content screen; AID 463193; 0.98% of 190,000 active; MEF GFP-LC3 puncta imaging; test concentration mostly 10 µM; calls only at 10 µM (by protocol);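 active means percentage of spot-positive cells more than 3 SD above its plate mean, without a fluorescence outlier flag or 80% toxicity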;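 further: spot-positive cell cutoff set from DMSO-treated cells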
# Insulin prom inh: TRM-6 insulin promoter activity inhibition; TRM-6 cells (human fetal islet line), insulin promoter-eGFP reporter, imaging; reporter expression induced with tamoxifen; inhibition, % at 2 µM; 0.9% of 130,000 active;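 active means inhibition above the mean plus 3 SD, with well images judged a real hit on visual review, cut at about 60% in these data, passing the limit was not always enough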
# Lmaj promast: reduces viability of Leishmania major promastigotes. resazurin fluorescence viability. inhibition, % at 10 µM. 9% of 200,000 active. AID 1063; in the data active means inhibition above about 50%;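 further: promastigotes grown with compound for 44 hours at 28 °C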
# Ins promoter up: MIN6 insulin promoter up-regulation. z-score at 5 µM. 0.3% of 190,000 active. MIN6 insulin promoter-GFP reporter, high-content imaging; active compounds read high. AID 1625;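 active means z-score above 3 at 5 µM with at least 500 cells counted in the well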
# An asterisk follows results filed as active; i = inactive; . = not tested or not shown; + = active, no number.
SMILES,PTEN del growth,bCat KO growth,Autophagy mod,Insulin prom inh,Lmaj promast,Ins promoter up
CCOC(=O)CSc1nnc(Cc2cc(=O)[nH]c(=O)[nH]2)n1-c1ccc(Cl)cc1,101.7,96.6,i,.,-6.8,-0.69
COc1ccc(-n2c(COc3ccc(Cl)cc3)nnc2SCc2ccc(C#N)cc2)cc1,59.0,71.4,i,-5.7,18.9,-0.78
CN1/C(=C\C(=O)c2ccccc2Cl)c2ccccc2CC1(C)C,59.2,53.0,i,-35.1,70.3*,1.99
O=C(N/N=C/c1ccc(F)cc1)c1ccccc1,.,.,i,-8.1,-0.5,-0.41
Cn1c(Cl)c(/C=N/OC(=O)c2ccccc2Cl)c2ccccc21,111.5,94.7,i,-233.3,-9.6,0.71
Cc1oncc1-c1cn2ccccc2n1,105.8,101.6,i,.,-2.9,0.35
CCC(NC(=O)COc1ccc([N+](=O)[O-])cc1)c1ccccc1 (configuration not stated),.,.,i,66.7*,10.3,-0.24
CCCOc1ccc(-c2nc(C#N)c(NCCCn3ccnc3)o2)cc1,17.2,77.9,i,-17.6,10.0,-1.02
Cc1ccc(-c2nc(SCC(=O)NCCN3C(=O)CSC3=O)[nH]c2-c2ccc(C)cc2)cc1,75.9,85.5,i,-16.3,80.5*,-0.41
O=C(CN1CCN(S(=O)(=O)c2ccccc2)CC1)Nc1ccc([N+](=O)[O-])cc1,38.5,34.4,i,39.7,-5.3,0.18
COc1ccccc1NC(=O)C1=C(C)Nc2nnnn2C1c1ccccc1OC (configuration not stated),106.0,96.7,i,-115.0,4.1,0.04
CC(C)C(O)(C#CCN1CCCCCC1)c1ccccc1 (configuration not stated),.,.,i,21.4,82.5*,-1
Cc1cccc(CCNS(=O)(=O)c2ccc(S(=O)(=O)N3CCC(C)CC3)cc2)c1,.,.,i,-42.9,-7.1,.
COc1ccc(-c2cc3ccccc3n2CC(O)CN2CCC(C)CC2)cc1 (configuration not stated),.,.,i,.,86.8*,-0.67
COc1cccc(OCCCCN2CC(C)OC(C)C2)c1 (configuration not stated),88.1,85.8,i,-20.0,93.5*,.
O=C(CC12CC3CC(CC(C3)C1)C2)NCc1ccncc1,86.6,72.7,i,.,-0.5,.
COc1ccc(-c2csc(Nc3ccc(C)cn3)n2)cc1OC,.,.,i,.,10.3,-0.58
CCN(CC)C(=O)CSc1nc2cc3c(cc2c(=O)n1Cc1ccc2c(c1)OCO2)OCO3,110.6,101.6,i,33.3,-6.0,-0.1
Cc1ccc(Nc2nc(-c3ccc(O)c(O)c3)cs2)nc1,.,.,i,.,98.7*,-3.81
Cc1ccc(N/N=C(\C#N)C(N)=S)cc1C,.,.,i,.,50.4*,0.17
COc1ccc(CCNC(=O)C2CCN(Cc3nc(-c4cccc(Cl)c4)oc3C)CC2)cc1OC,60.7,46.9,i,.,8.3,-0.99
CN(C)CC(C)(C)CNS(=O)(=O)c1ccc(Cl)c(Cl)c1,90.0,87.0,i,-72.2,80.0*,0.26
CCOc1ccc(NC(=S)N2CCn3c(nc4ccccc43)C2)cc1,.,.,i,.,-14.4,-0.32
COc1ccc(-c2c(C(C)=O)c(C)nc3sc4c(=N)n(N)cnc4c23)cc1,80.4,77.6,i,.,62.0*,-0.28
CC1C2CC(C/C2=N/NC(=O)c2cccs2)C1(C)C (configuration not stated),.,.,i,16.7,95.5*,-0.06
SMILES,PTEN del growth,bCat KO growth,Autophagy mod,Insulin prom inh,Lmaj promast,Ins promoter up
NCCCC[C@H]1CNC(=O)C(=O)N1CCc1cc(C(F)(F)F)cc(C(F)(F)F)c1,.,.,.,.,.,0.59
CCn1cc(C(=O)NC(=S)Nc2sc3c(c2C(=O)OC)CCCCCC3)cn1,2.1*,8.8,i,.,-1.4,-0.71
N#Cc1ccc(C(=O)Nc2cc(S(=O)(=O)N3CCCC3)ccc2OCC(F)(F)F)cc1,99.4,85.9,i,40.5,58.5*,0.04
CC(=O)Nc1ccc(N=Nc2ccc(O)cc2)cc1,85.2,88.6,i,21.1,52.1*,1.08
COc1cccc(NC(=O)Cn2c(-c3cncs3)nc3ccccc32)c1,99.1,104.6,i,-13.3,-2.2,5.27*
CCCCC1(Cc2cccc([N+](=O)[O-])c2)C(=O)N(c2ccccc2)N(c2ccccc2)C1=O,11.7,14.0,i,39.3,57.5*,-1.47
CCOC(=O)C(NC(=O)CC)(Nc1nc2c(s1)CCCC2)C(F)(F)F (configuration not stated),94.6,90.5,i,0.0,7.1,-0.01
C=CCn1c(SCC(=O)c2[nH]c(C)c(C(=O)OCC)c2C)nc2scc(-c3ccccc3)c2c1=O,1.3*,2.0*,i,-9.1,-2.6,.
COc1ccc(/C=C/C(=O)c2cc(F)ccc2OC(=O)c2ccccc2C)cc1OC,2.1*,2.2*,i,-18.2,59.6*,-2.99
O=C(Cn1nc([N+](=O)[O-])nc1Br)NC(c1ccccc1)c1ccccc1,65.3,64.7,i,.,78.6*,.
O=C(CN1C(=O)c2cccc3cccc(c23)C1=O)N1CCCCCC1,90.6,103.8,i,-2.0,40.0,.
Cc1cccc(-n2nc3c(c2NC(=O)c2ccco2)CS(=O)(=O)C3)c1C,.,.,i,-50.0,-7.3,0.21
CCOC(=O)CC(NS(=O)(=O)c1ccc(OC)c(C)c1)c1cccc([N+](=O)[O-])c1 (configuration not stated),95.7,92.5,+,-46.7,11.3,.
CN1CCC(CO)(Cc2ccccc2)CC1,.,.,i,.,1.8,-1.1
NC(=O)C1CCN(C(=O)C23CC4CC(CC(C4)C2)C3)CC1,93.2,78.6,i,.,-1.1,0.01
CCCCCCSc1nsc(NC(=O)CC(C)C)n1,67.0,73.9,i,30.8,13.3,-0.19
COC(=O)Cn1ncc(N2C3CC(CC(C)(C)C3)C2C)c(Cl)c1=O (configuration not stated),92.5,94.2,i,-2.7,81.0*,0.86
CN(C)c1nc(NCc2ccccc2)nc(SCC(=O)Nc2ccccc2)n1,65.6,73.7,i,.,10.1,-0.09
Oc1c(N=NC(=S)Nc2ccccc2F)c2ccccc2n1Cc1ccc(F)cc1,.,.,i,7.1,90.7*,-2.22
Cc1nc(SCC(=O)Nc2nc3ccccc3s2)c(C#N)c(C)c1C,56.8,59.2,i,14.8,10.4,-0.28
CCOC(=O)C1CCN(CC(O)COc2ccc(C(=O)CC)cc2)CC1 (configuration not stated),89.5,88.0,i,36.8,93.7*,0.15
CC(=O)Nc1ccc(OCC(O)CN2CCN(Cc3ccccc3)CC2)cc1 (configuration not stated),109.5,93.7,i,66.7,-8.1,-0.21
